Results published in the supplement of paper PMC10849652.
About 8,800 targets were measured; listed, in parts, are those with a hit and a random draw of the rest. About 0.5% of all pairs of compound and target were hits.

Assays:
Experiment in all cases: log2 fold change, soluble protein after heating vs DMSO (PISA); higher = thermal stabilisation; K562 lysate, 10 uM; active = over 0.2 and 3.5 SD of the protein, either way, in both replicates (recomputed)
[1] = compound: CN1CC[C@H](c2c(O)cc(O)c3c(=O)cc(-c4ccccc4Cl)oc23)[C@H](O)C1 [alvocidib]
Method in brief: (§1)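 Thermal stability, expressed as log-two fold change relative to solvent controls, is given from duplicates. Crude K562 extract in PBS pH 7.4 with 1 mM MgCl2, at 1 mg/mL protein, was treated with 10 μM compound for 30 min and heated in aliquots for 3 min across 48°C-58°C. After pooling, adjustment to 0.5% NP-40 at 4°C and centrifugation at 21,000xg for 90 min, supernatant protein was measured by TMTpro 16plex LC-MS/MS with channel sums equalised.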

[2] = compound: CN1CCc2c(c3ccccc3n2Cc2ccc(C(=O)NO)cc2)C1 [Tubastatin A]
Method in brief: as §1

[3] = compound: CNC(=O)C1=CC=CC=C1NC2=NC(=NC=C2Cl)NC3=C(C=C(C=C3)N4CCOCC4)OC
Method in brief: as §1

[4] = compound: CNC(=O)c1ccc(Nc2ncc(C(F)(F)F)c(NCc3nccnc3N(C)S(C)(=O)=O)n2)cc1 [defactinib]
Method in brief: as §1

[5] = compound: CNc1nc(-c2ccc3c(N)n[nH]c3c2)cc(N2C[C@@H](C(=O)NC3CCCCC3)CC[C@H]2C)n1
Method in brief: as §1

[6] = compound: COC(=O)N[C@@H](C)CNc1nccc(-c2cn(C(C)C)nc2-c2cc(Cl)cc(NS(C)(=O)=O)c2F)n1 [encorafenib]
Method in brief: as §1

[7] = compound: COC(=O)[C@H](CCSC)NC(=O)C1=C(C=C(C=C1)NC[C@H](CS)N)C2=CC=CC=C2
Method in brief: as §1

[8] = compound: COc1cc(Nc2ncc3c(n2)-c2ccc(Cl)cc2C(c2c(F)cccc2OC)=NC3)ccc1C(=O)O [alisertib]
Method in brief: as §1

[9] = compound: COc1cc2nc(-c3cc(F)ccc3O)nc(N[C@@H]3CNC[C@H]3C(C)(C)O)c2cc1OC
Method in brief: as §1

[10] = compound: COc1cc2ncnc(Nc3ccc(F)c(Cl)c3)c2cc1OCCCN1CCOCC1 [gefitinib]
Method in brief: as §1

[11] = compound: CS(=O)(=O)CCNCc1ccc(-c2ccc3ncnc(Nc4ccc(OCc5cccc(F)c5)c(Cl)c4)c3c2)o1 [lapatinib]
Method in brief: as §1

[12] = compound: CS(=O)(=O)N1CCN(Cc2cc3nc(-c4cccc5[nH]ncc45)nc(N4CCOCC4)c3s2)CC1 [pictilisib]
Method in brief: as §1

[13] = compound: C[C@@H](Oc1cc(-c2cnn(C3CCNCC3)c2)cnc1N)c1c(Cl)ccc(F)c1Cl [crizotinib]
Method in brief: as §1

[14] = compound: C[C@H](C1=CC=C(C=C1)C(=O)NC2=C3C=CNC3=NC=C2)N
Method in brief: as §1

[15] = compound: C[C@H](Nc1ncnc2nc[nH]c12)c1cc2cccc(Cl)c2c(=O)n1-c1ccccc1 [duvelisib]
Method in brief: as §1

[16] = compound: Cc1cc(Nc2cc(CN3CCOCC3)c3nc(C)c(Cc4ccc(Cl)cc4F)n3n2)n[nH]1 [gandotinib]
Method in brief: as §1

[17] = compound: Cc1cc(Nc2cc(N3CCN(C)CC3)nc(Sc3ccc(NC(=O)C4CC4)cc3)n2)n[nH]1 [tozasertib]
Method in brief: as §1

[18] = compound: Cc1ccc(-n2nc(C(C)(C)C)cc2NC(=O)Nc2ccc(OCCN3CCOCC3)c3ccccc23)cc1 [doramapimod]
Method in brief: as §1

[19] = compound: Cc1ccc(NC(=O)c2ccc(CN3CC[C@H](N(C)C)C3)c(C(F)(F)F)c2)cc1Nc1nccc(-c2cncnc2)n1 [bafetinib]
Method in brief: as §1

[20] = compound: Cc1cccc(CC(=O)N2CCc3c2ccc(-c2cn(C)c4ncnc(N)c24)c3F)n1
Method in brief: as §1

Measured: log2 fold change

ENY2 (UniProt Q9NPA8)
UniProt Q9NPA8, sequence (Q9NPA8 whole entry, looked up): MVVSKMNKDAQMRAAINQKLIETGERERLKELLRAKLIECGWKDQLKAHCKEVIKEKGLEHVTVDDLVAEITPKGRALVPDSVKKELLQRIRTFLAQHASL
active: [1] 0.351 | [14] 0.726 | [16] -0.386 | [20] -0.529
inactive: [2] -0.024 | [3] 0.016 | [4] 0.096 | [5] -0.084 | [6] 0.004 | [7] -0.003 | [8] 0.024 | [9] -0.019 | [10] -0.016 | [11] 0.025 | [12] -0.024 | [13] 0.031 | [15] 0.034 | [17] 0.019 | [18] -0.021 | [19] -0.07

FBRSL1, A0A3B3IRR3
inactive: [1] -0.051 | [2] -0.004 | [3] -0.074 | [4] -0.002 | [5] 0.008 | [6] 0.021 | [7] -0.03 | [8] -0.018 | [10] 0.014 | [12] -0.064 | [13] 0.086 | [14] -0.114 | [15] 0.035 | [16] 0.032 | [17] -0.105 | [18] -0.161 | [19] -0.089 | [20] 0.146

GABPB1 (UniProt Q06547)
inactive: [1] 0.181 | [2] -0.001 | [3] -0.028 | [4] 0.005 | [5] 0 | [6] 0.036 | [7] 0.097 | [8] -0.016 | [9] -0.043 | [10] 0.024 | [11] -0.042 | [12] -0.052 | [13] 0.021 | [14] 0.192 | [15] 0.018 | [16] -0.194 | [17] -0.004 | [18] 0.026 | [19] -0.071 | [20] -0.082

FAM114A2 (UniProt Q9NRY5)
UniProt Q9NRY5, sequence (Q9NRY5 whole entry, looked up): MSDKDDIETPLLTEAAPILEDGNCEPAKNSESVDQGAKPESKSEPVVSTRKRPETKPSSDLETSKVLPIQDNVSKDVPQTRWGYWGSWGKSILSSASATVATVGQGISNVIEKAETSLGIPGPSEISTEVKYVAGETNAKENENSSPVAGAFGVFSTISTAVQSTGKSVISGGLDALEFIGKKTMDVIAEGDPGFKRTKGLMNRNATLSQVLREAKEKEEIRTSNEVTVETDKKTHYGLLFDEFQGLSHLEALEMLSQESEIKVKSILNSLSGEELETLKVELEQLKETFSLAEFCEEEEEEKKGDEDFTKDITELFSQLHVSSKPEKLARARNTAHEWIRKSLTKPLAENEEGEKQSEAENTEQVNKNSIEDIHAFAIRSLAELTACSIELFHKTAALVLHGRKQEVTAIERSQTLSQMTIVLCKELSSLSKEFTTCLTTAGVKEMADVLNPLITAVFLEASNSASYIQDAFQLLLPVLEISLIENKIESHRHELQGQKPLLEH
inactive: [1] 0.021 | [2] 0.134 | [3] 0 | [4] 0.032 | [5] 0.037 | [6] 0.219 | [7] 0.027 | [8] 0.127 | [9] 0.118 | [10] 0.073 | [11] 0.106 | [12] -0.013 | [13] 0.013 | [14] -0.023 | [15] 0.011 | [17] -0.108 | [18] -0.011 | [19] -0.121 | [20] 0.196
active: [16] 0.449

EIF2AK1 (UniProt Q9BQI3)
inactive: [1] 0.044 | [2] -0.044 | [3] 0.068 | [4] -0.021 | [5] -0.028 | [6] -0.004 | [7] 0.041 | [8] -0.004 | [9] 0.122 | [10] 0.101 | [11] 0.142 | [12] -0.022 | [13] -0.036 | [14] -0.033 | [15] 0.06 | [16] -0.009 | [17] -0.009 | [18] 0.017 | [19] -0.068 | [20] 0.062

DSN1 (UniProt Q9H410)
UniProt Q9H410, sequence (Q9H410 whole entry, looked up): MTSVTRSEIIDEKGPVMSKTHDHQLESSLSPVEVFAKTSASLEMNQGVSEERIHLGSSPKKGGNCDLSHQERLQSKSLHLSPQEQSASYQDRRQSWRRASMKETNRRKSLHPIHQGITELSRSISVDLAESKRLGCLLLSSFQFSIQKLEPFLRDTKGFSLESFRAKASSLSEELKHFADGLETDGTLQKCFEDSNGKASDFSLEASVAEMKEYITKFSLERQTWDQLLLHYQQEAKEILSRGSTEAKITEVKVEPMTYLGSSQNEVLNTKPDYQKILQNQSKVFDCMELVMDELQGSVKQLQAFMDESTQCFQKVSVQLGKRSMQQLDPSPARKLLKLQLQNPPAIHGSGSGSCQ
inactive: [1] -0.046 | [2] -0.087 | [3] 0.076 | [4] 0.059 | [5] 0.04 | [6] 0.006 | [7] 0.107 | [8] -0.005 | [9] 0.004 | [10] 0 | [11] 0.009 | [12] -0.027 | [13] -0.016 | [14] -0.051 | [15] 0.004 | [16] 0.008 | [17] 0.015 | [18] -0.037 | [19] -0.026 | [20] 0.021

GBF1 (UniProt Q92538)
inactive: [1] 0 | [2] -0.041 | [3] 0.032 | [4] 0.007 | [5] 0.004 | [6] 0.036 | [7] -0.031 | [8] 0.002 | [9] -0.008 | [10] -0.03 | [11] -0.015 | [12] -0.023 | [13] -0.064 | [14] -0.026 | [15] -0.002 | [16] -0.108 | [17] 0.014 | [18] -0.006 | [19] -0.043 | [20] 0.049

FAM53B (UniProt Q14153)
UniProt Q14153, sequence (Q14153 whole entry, looked up): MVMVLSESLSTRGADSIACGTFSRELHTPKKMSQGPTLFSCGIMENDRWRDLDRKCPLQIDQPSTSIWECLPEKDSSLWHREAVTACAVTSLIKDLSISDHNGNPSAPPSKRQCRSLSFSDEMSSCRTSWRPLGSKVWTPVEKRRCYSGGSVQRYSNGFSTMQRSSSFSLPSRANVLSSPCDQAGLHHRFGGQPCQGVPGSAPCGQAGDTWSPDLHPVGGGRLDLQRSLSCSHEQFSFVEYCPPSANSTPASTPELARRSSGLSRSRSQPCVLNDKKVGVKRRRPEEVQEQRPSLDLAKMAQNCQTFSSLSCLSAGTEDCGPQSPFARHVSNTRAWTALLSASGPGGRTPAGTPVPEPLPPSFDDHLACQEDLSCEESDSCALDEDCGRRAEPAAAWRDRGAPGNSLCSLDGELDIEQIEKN
active: [2] 0.473
inactive: [1] -0.125 | [3] 0.098 | [4] 0.025 | [5] -0.064 | [6] 0.019 | [7] -0.1 | [8] -0.04 | [10] -0.075 | [12] 0.02 | [13] -0.03 | [14] -0.032 | [15] 0.079 | [16] 0.037 | [17] 0.024 | [18] 0.169 | [19] -0.023 | [20] 0.083

FDFT1 (UniProt P37268)
UniProt P37268, sequence (P37268 whole entry, looked up): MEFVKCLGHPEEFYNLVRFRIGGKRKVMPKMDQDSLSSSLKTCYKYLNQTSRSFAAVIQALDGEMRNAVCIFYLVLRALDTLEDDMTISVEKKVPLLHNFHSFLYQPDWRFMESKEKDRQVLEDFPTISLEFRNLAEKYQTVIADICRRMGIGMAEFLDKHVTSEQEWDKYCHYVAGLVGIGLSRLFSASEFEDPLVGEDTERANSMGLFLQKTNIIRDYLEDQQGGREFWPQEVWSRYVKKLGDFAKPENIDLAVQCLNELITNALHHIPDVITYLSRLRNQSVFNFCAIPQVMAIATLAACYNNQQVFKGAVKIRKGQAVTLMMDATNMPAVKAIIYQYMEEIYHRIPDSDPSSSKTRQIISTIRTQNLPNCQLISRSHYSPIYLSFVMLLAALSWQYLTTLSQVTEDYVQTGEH
inactive: [1] 0.002 | [2] -0.037 | [3] -0.033 | [4] -0.048 | [5] -0.018 | [6] 0.047 | [7] -0.155 | [8] 0.068 | [9] 0.018 | [10] 0.016 | [11] -0.037 | [12] -0.018 | [13] 0.062 | [14] -0.045 | [15] 0.19 | [16] 0.207 | [17] -0.004 | [18] 0 | [19] 0.018 | [20] 0.01

FHOD1 (UniProt Q9Y613)
UniProt Q9Y613, sequence (Q9Y613 whole entry, looked up): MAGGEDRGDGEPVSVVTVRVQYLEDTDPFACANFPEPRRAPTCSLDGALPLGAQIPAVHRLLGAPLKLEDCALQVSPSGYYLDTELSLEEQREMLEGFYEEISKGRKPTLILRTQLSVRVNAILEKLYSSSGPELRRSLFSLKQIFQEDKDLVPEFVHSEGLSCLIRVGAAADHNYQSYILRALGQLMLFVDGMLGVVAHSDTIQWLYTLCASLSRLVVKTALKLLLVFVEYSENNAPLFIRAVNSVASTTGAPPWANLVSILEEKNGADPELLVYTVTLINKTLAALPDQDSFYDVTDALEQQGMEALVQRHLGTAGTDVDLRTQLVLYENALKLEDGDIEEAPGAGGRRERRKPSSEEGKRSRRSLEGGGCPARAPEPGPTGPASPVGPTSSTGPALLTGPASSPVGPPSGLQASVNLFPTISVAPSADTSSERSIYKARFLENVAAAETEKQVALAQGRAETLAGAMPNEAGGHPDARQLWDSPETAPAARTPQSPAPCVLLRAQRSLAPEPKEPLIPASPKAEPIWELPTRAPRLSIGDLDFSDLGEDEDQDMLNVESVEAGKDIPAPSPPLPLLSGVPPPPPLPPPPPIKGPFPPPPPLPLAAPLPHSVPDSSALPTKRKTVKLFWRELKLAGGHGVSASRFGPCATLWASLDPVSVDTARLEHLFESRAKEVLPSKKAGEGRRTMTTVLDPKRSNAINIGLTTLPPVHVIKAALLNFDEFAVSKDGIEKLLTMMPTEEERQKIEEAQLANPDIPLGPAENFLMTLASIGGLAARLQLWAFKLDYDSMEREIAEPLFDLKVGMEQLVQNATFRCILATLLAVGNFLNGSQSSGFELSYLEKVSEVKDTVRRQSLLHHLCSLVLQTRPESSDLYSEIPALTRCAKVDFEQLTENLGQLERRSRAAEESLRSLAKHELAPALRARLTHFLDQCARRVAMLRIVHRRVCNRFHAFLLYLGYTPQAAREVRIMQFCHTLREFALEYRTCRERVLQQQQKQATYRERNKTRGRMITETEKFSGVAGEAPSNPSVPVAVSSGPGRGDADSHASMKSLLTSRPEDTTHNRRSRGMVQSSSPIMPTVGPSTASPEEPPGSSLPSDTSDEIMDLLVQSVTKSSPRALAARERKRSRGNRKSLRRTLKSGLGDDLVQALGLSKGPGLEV
inactive: [1] -0.034 | [2] -0.129 | [3] 0.014 | [4] 0.033 | [5] 0.006 | [6] 0.021 | [7] 0.028 | [8] 0.011 | [9] 0.002 | [10] -0.013 | [11] -0.018 | [12] -0.011 | [13] -0.014 | [14] 0.017 | [15] -0.023 | [16] -0.141 | [17] 0.008 | [18] 0.045 | [19] -0.063 | [20] 0.035

FASTKD2 (UniProt Q9NYY8)
inactive: [1] 0.014 | [2] -0.065 | [3] 0.016 | [4] 0.056 | [5] 0.036 | [6] -0.016 | [7] -0.004 | [8] 0.021 | [9] -0.033 | [10] 0.021 | [11] -0.028 | [12] -0.001 | [13] -0.032 | [14] -0.067 | [15] 0.026 | [16] -0.049 | [17] -0.013 | [18] 0.028 | [19] -0.028 | [20] 0.05

GBA2 (UniProt Q9HCG7)
UniProt Q9HCG7, sequence (Q9HCG7 whole entry, looked up): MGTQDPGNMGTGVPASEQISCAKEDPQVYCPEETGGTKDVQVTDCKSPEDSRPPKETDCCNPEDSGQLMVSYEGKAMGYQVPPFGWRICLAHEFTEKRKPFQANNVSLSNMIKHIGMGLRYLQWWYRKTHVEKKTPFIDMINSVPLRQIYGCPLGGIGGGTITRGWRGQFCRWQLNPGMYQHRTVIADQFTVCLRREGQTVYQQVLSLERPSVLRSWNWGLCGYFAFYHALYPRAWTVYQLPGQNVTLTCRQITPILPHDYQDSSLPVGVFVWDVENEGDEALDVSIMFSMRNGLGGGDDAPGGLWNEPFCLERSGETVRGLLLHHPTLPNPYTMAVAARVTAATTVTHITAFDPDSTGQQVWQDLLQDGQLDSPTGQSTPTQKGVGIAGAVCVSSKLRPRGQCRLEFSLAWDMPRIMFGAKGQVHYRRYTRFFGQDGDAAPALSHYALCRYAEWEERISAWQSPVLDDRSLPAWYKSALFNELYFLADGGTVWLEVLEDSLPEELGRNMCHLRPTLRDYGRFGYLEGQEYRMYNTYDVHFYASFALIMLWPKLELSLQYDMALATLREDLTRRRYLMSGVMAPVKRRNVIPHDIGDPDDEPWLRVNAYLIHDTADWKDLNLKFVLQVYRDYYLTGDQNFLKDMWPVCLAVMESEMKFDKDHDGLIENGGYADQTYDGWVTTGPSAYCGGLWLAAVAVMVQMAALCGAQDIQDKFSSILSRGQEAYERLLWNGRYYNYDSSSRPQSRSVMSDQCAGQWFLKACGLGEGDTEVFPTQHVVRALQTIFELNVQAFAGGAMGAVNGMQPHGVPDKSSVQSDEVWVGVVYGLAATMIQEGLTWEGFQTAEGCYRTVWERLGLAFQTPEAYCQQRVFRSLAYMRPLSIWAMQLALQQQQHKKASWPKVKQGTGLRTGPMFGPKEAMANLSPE
inactive: [1] -0.046 | [2] -0.032 | [3] 0.073 | [5] -0.098 | [6] -0.052 | [7] 0.079 | [8] -0.004 | [9] 0.013 | [10] 0.2 | [11] -0.062 | [12] -0.012 | [13] 0.014 | [14] -0.094 | [15] 0.06 | [16] -0.009 | [17] -0.138 | [18] 0.055 | [19] -0.199 | [20] 0.054

FBXO45 (UniProt P0C2W1)
inactive: [1] -0.047 | [2] -0.162 | [3] -0.035 | [4] -0.009 | [6] -0.062 | [7] -0.035 | [8] 0.003 | [9] 0.02 | [10] -0.002 | [11] -0.067 | [12] -0.034 | [13] -0.123 | [14] -0.081 | [16] -0.031 | [17] 0.115 | [18] 0.017 | [19] -0.272 | [20] 0.091

EPB41 isoform 4 (UniProt P11171)
inactive: [1] -0.014 | [2] 0.012 | [3] -0.089 | [8] -0.09 | [9] -0.153 | [10] -0.096 | [11] 0.014 | [13] -0.038 | [14] 0.012 | [16] -0.004 | [18] 0.046 | [20] -0.024

ESRRB isoform 1 (UniProt O95718)
UniProt O95718, sequence (O95718 whole entry, looked up): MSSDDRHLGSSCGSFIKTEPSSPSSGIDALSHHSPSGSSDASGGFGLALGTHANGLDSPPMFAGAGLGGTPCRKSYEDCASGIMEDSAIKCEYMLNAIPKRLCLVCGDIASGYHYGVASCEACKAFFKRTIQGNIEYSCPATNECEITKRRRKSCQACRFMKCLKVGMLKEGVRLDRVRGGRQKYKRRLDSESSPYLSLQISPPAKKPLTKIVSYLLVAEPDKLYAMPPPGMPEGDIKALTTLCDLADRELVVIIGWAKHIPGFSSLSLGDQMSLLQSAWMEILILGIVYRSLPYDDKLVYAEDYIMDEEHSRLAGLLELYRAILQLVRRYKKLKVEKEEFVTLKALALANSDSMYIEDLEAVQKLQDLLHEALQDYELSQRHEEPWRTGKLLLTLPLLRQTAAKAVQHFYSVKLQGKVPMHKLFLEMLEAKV
inactive: [1] 0.233 | [2] -0.269 | [3] -0.011 | [12] 0.05 | [14] 0.438 | [16] -0.437 | [19] 0.028 | [20] -0.308

EIF2B4 (UniProt Q9UI10)
UniProt Q9UI10, sequence (Q9UI10 whole entry, looked up): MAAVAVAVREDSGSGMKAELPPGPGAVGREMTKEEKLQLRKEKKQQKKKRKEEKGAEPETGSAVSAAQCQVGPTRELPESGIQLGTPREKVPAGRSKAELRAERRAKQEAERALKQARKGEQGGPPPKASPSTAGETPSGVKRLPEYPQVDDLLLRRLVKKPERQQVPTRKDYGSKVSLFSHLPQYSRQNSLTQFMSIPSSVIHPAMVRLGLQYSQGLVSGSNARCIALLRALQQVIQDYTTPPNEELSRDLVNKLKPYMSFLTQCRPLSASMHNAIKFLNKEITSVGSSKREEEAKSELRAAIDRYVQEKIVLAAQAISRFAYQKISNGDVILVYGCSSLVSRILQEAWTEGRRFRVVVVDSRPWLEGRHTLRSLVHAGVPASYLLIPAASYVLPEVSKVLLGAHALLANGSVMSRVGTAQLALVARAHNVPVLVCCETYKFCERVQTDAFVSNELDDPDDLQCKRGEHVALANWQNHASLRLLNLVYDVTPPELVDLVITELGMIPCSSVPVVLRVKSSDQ
active: [17] -0.314
inactive: [2] 0.006 | [3] -0.004 | [4] 0.03 | [5] -0.058 | [6] 0.114 | [7] -0.1 | [8] -0.039 | [9] -0.008 | [10] 0.074 | [11] -0.003 | [12] 0.038 | [13] -0.057 | [15] -0.032 | [18] -0.019 | [19] -0.04

EPB41, A0A2R8Y783
inactive: [1] -0.248 | [4] 0.05 | [5] -0.13 | [6] -0.523 | [7] 0.118 | [9] 0.029 | [11] -0.063 | [12] 0.04 | [14] 0.121 | [15] -0.089 | [16] -0.066 | [17] 0.061 | [19] 0.04 | [20] -0.006

EWSR1 (UniProt H7BY36)
inactive: [1] 0.206 | [2] 0.179 | [4] 0.14 | [5] 0.037 | [6] 0.063 | [7] -0.061 | [12] 0.071 | [13] -0.042 | [14] 0.07 | [15] -0.011 | [16] -0.167 | [17] 0.01 | [18] -0.066 | [19] 0.293 | [20] 0.019
